# From PubChem
# Sampled rows, rich in hits. Any-hit rate of the full collection: about 2.3%.
# CHT PAM – CHT positive allosteric modulators, primary screen, cell-based, membrane potential dye, choline EC20; High affinity choline transporter 1 (Homo sapiens), Q9GZV3; CHT-expressing cells; stronger effect = higher value; LV-AA mutant CHT in HEK293 cells; B-score at 10 µM; 0.49% of 310,000 active;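 active = initial fluorescence not abnormally high and integrated response B-score, plate-corrected, over 3 SD above library mean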
# CHT block – inhibitors of human choline transporter CHT. High affinity choline transporter 1 (Homo sapiens), Q9GZV3. CHT-expressing cells, membrane potential dye, choline response; stronger effect = lower value. B-score at 10 µM. 0.86% of 310,000 active. AID 488975, 2010;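 active = B-score over 3 SD under the library average, and starting fluorescence ratio not unusually high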;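 also: choline stimulus applied at its EC90 after an EC20 pre-addition; B-score computed on integrated fluorescence ratio after choline addition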
# TMEM16A inh – TMEM16A chloride channel inhibitors, primary screen, cell-based, HTS; Anoctamin-1 (Mus musculus), Q8BHY3; HEK293 TMEM16A/YFP iodide influx fluorescence, ionomycin; normalized B-score (activity score, 25-100; higher = stronger inhibition) at 10 µM; 1.2% of 310,000 active; AID 588511, 2011;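 active = ratio plate-corrected score three or more library SD toward inhibition, starting fluorescence score within five deviations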;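 also: score derived from kinetic fluorescence span divided by baseline fluorescence per well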
# Target sequence (Q8BHY3 whole entry, looked up): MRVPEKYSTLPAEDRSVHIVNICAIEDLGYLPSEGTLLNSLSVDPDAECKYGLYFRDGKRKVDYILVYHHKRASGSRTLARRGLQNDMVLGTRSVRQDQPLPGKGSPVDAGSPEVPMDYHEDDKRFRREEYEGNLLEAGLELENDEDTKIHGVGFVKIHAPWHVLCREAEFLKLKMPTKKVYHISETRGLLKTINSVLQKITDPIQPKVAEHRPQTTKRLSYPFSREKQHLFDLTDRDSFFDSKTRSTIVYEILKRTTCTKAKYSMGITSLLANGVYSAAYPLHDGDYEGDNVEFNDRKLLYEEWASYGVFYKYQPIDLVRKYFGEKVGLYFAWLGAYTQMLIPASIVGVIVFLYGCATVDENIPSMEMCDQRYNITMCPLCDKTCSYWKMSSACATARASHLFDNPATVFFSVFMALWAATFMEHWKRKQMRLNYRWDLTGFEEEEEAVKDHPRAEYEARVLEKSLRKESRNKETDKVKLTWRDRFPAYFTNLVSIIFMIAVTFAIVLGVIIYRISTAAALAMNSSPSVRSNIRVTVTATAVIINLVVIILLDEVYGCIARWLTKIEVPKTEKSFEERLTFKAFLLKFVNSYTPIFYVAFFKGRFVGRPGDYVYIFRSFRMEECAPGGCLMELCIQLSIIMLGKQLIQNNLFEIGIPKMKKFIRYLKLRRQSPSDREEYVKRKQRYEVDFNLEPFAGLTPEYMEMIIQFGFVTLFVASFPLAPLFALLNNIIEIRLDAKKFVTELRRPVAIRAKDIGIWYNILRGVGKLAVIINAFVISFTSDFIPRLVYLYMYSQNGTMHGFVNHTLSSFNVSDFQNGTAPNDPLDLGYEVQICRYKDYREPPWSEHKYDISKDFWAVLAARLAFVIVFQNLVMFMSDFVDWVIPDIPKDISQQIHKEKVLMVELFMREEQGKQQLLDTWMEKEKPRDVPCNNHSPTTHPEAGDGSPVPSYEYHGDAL
# ANO1 activ – TMEM16A chloride channel activators or potentiators, primary screen, cell-based, HTS | Anoctamin-1 (Mus musculus), Q8BHY3 | HEK293 TMEM16A/YFP-H148Q/I152L, iodide quench fluorescence; stronger effect = lower value | B-score at 10 µM | 0.3% of 340,000 active | AID 623877, 2012;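 active = fluorescence-ratio B-score plate-corrected deviation score at least 3 library SD below zero, with starting fluorescence score within 5 deviations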;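 also: channel opened by trigger with iodide after compound preincubation; score built on the fluorescence ratio of max minus min over baseline; more negative score means more quench and so TMEM16A activation or potentiation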
# An asterisk follows results filed as active; i = inactive; . = not tested or not shown.
SMILES,CHT PAM,CHT block,TMEM16A inh,ANO1 activ
N#Cc1c(Cl)nc2c(c1C#N)CCCC2,i,i,i,i
CC(=O)Nc1ccc(N2C(=O)CC(Sc3nc(C)cc(C)n3)C2=O)cc1 (centres undefined),i,i,i,i
CCCOc1cccc(C(=O)N/N=C/c2ccoc2)c1,i,i,i,i
CC(=O)N1CCN(c2ccc(Oc3ccc([N+](=O)[O-])c(C(F)(F)F)c3)cc2)CC1,i,i,100*,i
CCSc1cc(C)nc2ncnn12,i,i,i,-19*
O=C(NC1CCCCC1)c1ccc(S(=O)(=O)c2ccccc2Cl)c([N+](=O)[O-])c1,i,i,i,.
O=[N+]([O-])c1ccc(Sc2cccc[n+]2[O-])c2nonc12,.,.,.,-4.9*
CC(C)(C)C1CCC2(CC1)C(C#N)=C(SCC(=O)NC1CCCCC1)NC(=O)C2C#N (centres undefined),i,i,100*,i
NS(=O)(=O)c1ccc(NC=C2C(=O)OC3(CCCCC3)OC2=O)cc1,i,i,i,i
Cc1cc(C)n(CCCNC(=O)CCNS(=O)(=O)c2ccccc2C(F)(F)F)n1,i,i,i,i
CCn1cc(C2=NC(C)CO2)c2ccccc21 (centres undefined),i,i,i,i
CCSc1nnc(N2C(=O)C(O)=C(C(=O)c3ccco3)C2c2cccc(OC)c2)s1 (centres undefined),i,i,i,-6.9*
CSc1nc(N)c2cn[nH]c2n1,.,.,.,i
CCC(C)(C)c1ccc(OCCCC[n+]2ccc(C)cc2)c(C(C)(C)CC)c1,i,i,100*,.
CCOc1ccc(CNc2ccc3c(c2)nc(C)n3C)cc1,i,i,i,i
CCOC(=O)C(C)On1c(-c2ccc(Cl)cc2)nc2ccc([N+](=O)[O-])cc21 (centres undefined),i,i,100*,i
COc1ccc(C(=O)N/N=C/c2ccccc2OC(=O)c2ccccc2)cc1,i,i,i,i
CNC(=S)N/N=C/c1ccccc1Cl,i,i,i,i
CC1(c2ccc(OC(F)F)cc2)NC(=O)N(CC(=O)NC2CCCC2)C1=O (centres undefined),.,.,.,i
CC(=O)Nc1ccc(NC(=O)CCCCCN2C(=O)c3ccccc3C2=O)cc1,i,i,i,i
CC(O)[C@H]1CNCCN1CCc1cccc(F)c1 (some centres undefined),i,i,i,-15*
Cc1ccc(C)c(OCCC(=O)OCC(=O)NCCc2ccc(S(N)(=O)=O)cc2)c1,i,i,i,-4.8*
COc1ccccc1C(CCN(Cc1ccccc1)C(C)=O)c1ccco1 (centres undefined),i,i,i,-9.1*
C/C(=N\NC(=O)CCc1ccccc1)C1C(=O)c2ccccc2C1=O,i,i,i,i
CC(Sc1nnnn1C)C(=O)Nc1ncc(Cl)cc1Cl (centres undefined),.,.,.,i
SMILES,CHT PAM,CHT block,TMEM16A inh,ANO1 activ
CCc1ccc(-c2nc(CSCC(=O)N3CCN(c4ccccn4)CC3)c(C)o2)cc1,i,i,100*,i
COc1ccc(CC(=O)Nc2cccc(-c3nnc(-c4ccc(C)cc4)o3)c2)cc1OC,i,i,25*,i
Cc1ccc(S(=O)(=O)CCC(=O)OCC(=O)c2cc(C)ccc2C)cc1,i,i,i,i
CCCCN(CCCC)S(=O)(=O)c1ccc(NC(=O)c2cccs2)cc1,i,i,100*,i
CN=C(Nc1ccc2c(c1)OCO2)SC1CC(=O)N(c2ccccc2)C1=O (centres undefined),i,i,25*,i
CCOc1cc(CNCCc2ccc(S(N)(=O)=O)cc2)cc(Cl)c1OCc1ccccc1,i,i,25*,i
CC1CC(C)CN(C(=O)Cn2c(=O)n(CCCC(=O)NCc3ccco3)c(=O)c3sccc32)C1 (centres undefined),i,i,i,i
Cc1c(O)cc2c(c1O)C(=O)CC(c1ccccc1)O2 (centres undefined),i,i,100*,-6.5*
CC(=O)c1cccc(NC(=O)c2cccc(S(=O)(=O)N3CCOCC3)c2)c1,i,i,i,i
CCC1CCCCN1S(=O)(=O)c1ccc(C(=O)Nc2nnc(-c3ccccc3Cl)o2)cc1 (centres undefined),i,i,100*,i
Cc1nn(-c2ccccc2)c(C)c1/C=N/NC(=O)c1cc(C23CC4CC(CC(C4)C2)C3)[nH]n1,i,-8.5*,i,i
Cn1c(=O)n(C)c2cc(NC(=O)COc3ccc(F)cc3)ccc21,i,i,i,i
CCN(C(=O)CN1CCN(c2ccccc2O)CC1)c1c(N)n(Cc2ccccc2)c(=O)[nH]c1=O,i,i,i,i
C[C@@H](C(=O)NCCc1ccccc1F)N1C(=O)N2CCc3c([nH]c4ccccc34)[C@@]2(C)C1=O,i,i,25*,i
CN(C)C1=NC[C@H](Cc2ccccc2)N1CC1CCC(C(C)(C)C)CC1 (some centres undefined),15*,i,i,i
CS(=O)(=O)Nc1ccc(C(=O)Nc2ccc3c(c2)OCO3)cc1,i,i,i,-10*
O=C(Nc1nc(=S)ss1)c1ccc(Cl)cc1Cl,i,-9.2*,100*,i
C(C#CCCCCCCCCC[n+]1ccccc1)#CCCCCCCCCC[n+]1ccccc1,7.6*,i,i,i
Cn1nc(N2CCN(S(=O)(=O)c3ccccc3)CC2)c(=O)n(C)c1=O,.,.,.,-29*
O=C(c1ccc(Br)cc1)N1CCCC(c2nc(-c3cccs3)no2)C1 (centres undefined),i,i,i,i
Cc1cc(C(C)(C)C)cc(S(=O)(=O)NCC(=O)O)c1C,i,i,i,i
COc1ccc(NC(=O)C/C(C)=N/NC(=O)C2CCCCC2)c([N+](=O)[O-])c1,i,i,i,i
C#CCOCCOCCOCCNc1nc(N2CCOCC2)nc(N2CCN(C(=O)CCCCCCCCCCNC(=O)[C@H]([C@@H](C)CC)n3cc(CCCCN=C(N)N)nn3)CC2)n1,i,i,i,i
CCCCn1c(=NC(C)=O)c(C#N)cc2c(=O)n3cccc(C)c3nc21,i,i,i,i
CCOC(=O)C1(Cc2cccc(OC)c2)CCN(Cc2ccccc2)CC1,i,i,i,i
NC(=NCCc1c[nH]c2ccccc12)NC(=O)c1ccc(Cl)cc1,i,i,100*,i
Cc1nc(N2CCN(Cc3ccccc3)CC2)nc2c1C(=O)CC(C)C2 (centres undefined),i,i,i,i
Cc1cc(C)n(-c2ccc(C(=O)OCC(=O)Nc3cc(S(C)(=O)=O)ccc3Cl)cc2)n1,.,.,.,i
COc1ccc(NC(=O)Cn2c3ccccc3c3nc4n(c(=O)c32)CCS4)cc1OC,i,i,i,-54*
O=C(NNC(=O)c1ccccc1O)c1ccc(Cl)c(S(=O)(=O)N2CCc3ccccc32)c1,i,i,100*,i
